This excerpt belongs to a sample that is enriched for hits.
Tb PYK inh: qHTS of Trypanosoma Brucei Inhibitors | pyruvate kinase (Trypanosoma brucei), Q57TT1 | TbPYK enzyme, Kinase-Glo Plus ATP luminescence, 45 min | Potency, µM (titrated, usually from 76.8 µM), without a hit: top-dose activity, negative = inhibition, hits mostly inhibitors | 410,000 compounds, 0.12% hits; also: potency is read from the fitted curve at half-maximal effect; % is scaled to controls: 0 for no effect and ±100 for the full control effect; nearly all actives have a fitted effect of over 50% in size
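Glycolytic pyruvate kinase of T. brucei was incubated with substrate, test compound and 130 uM ADP for 45 minutes at room temperature. Luminescent Kinase-Glo Plus signal was measured after 10 minutes.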
RE007 growth inh: qHTS Assay for Inhibitors of the HIV-1 protein Vpr; S. pombe RE007 Vpr strain, BacTiter-Glo ATP luminescence, 24 h; Potency, µM (titrated, usually from 92.2 µM), for inactives: top-dose activity change, negative = less growth, hits mostly inhibitors; 360,000 compounds, 0.21% hits; AID 651644, 2012; active = well fitted falling curve with a large enough effect; inconclusive = small, poorly fitted or top-dose-only effect; inactive = no such curve, though single readings can be large or run the other way; also: potency is read from the fitted curve at half-maximal effect; % is scaled to controls: 0 for no effect and ±100 for the full control effect; nearly all actives have a fitted effect of over 50% in size
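Fission yeast strain RE007, carrying one chromosomally integrated HIV-1 vpr copy, was seeded at OD 0.01 in PMG+AL medium with 23 nL pinned compound. After 24 h at 30 °C and 99% humidity, viability was read by BacTiter-Glo luminescence.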
Cycloheximide cs: Cycloheximide Counterscreen for Small Molecule Inhibitors of Shiga Toxin | 300,000 compounds, 12% hits | cell reporter, cycloheximide protein synthesis inhibition counterscreen | max response, % | AID 2314, 2010; in the data active = max response mostly above about 13%, no sharp cut-off; inactive = mostly below about 14%; also: read at 38.3 µM for the half of the compounds with a filed dose; 0% is about no effect
Giardia FBPA inh: qHTS Assay for Inhibitors of Fructose-1,6-bisphosphate Aldolase from Giardia Lamblia; Potency, µM (top dose mostly 59.6 µM), for the others: top-dose activity, negative = inhibition, most hits filed as inhibitors; purified Giardia FBPA; AID 2451, 2010; 290,000 compounds, 0.71% hits; also: potency is read from the fitted curve at half-maximal effect; % is scaled to controls: 0 for no effect and ±100 for the full control effect; nearly all actives have a fitted effect of over 55% in size
Target sequence (A8B2U2 whole entry, looked up): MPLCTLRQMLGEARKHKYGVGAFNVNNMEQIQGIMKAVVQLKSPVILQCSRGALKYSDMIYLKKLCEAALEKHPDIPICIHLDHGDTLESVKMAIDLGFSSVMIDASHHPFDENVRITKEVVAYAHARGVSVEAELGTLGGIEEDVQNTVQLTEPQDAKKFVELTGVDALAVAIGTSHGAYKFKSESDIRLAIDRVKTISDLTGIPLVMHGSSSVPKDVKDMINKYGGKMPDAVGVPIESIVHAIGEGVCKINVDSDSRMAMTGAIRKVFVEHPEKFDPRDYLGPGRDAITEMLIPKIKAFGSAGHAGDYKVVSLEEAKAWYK
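Giardia FBPA (40 nM reagent) was preincubated 10 min at RT with compound (up to 57.5 uM final), then substrate plus GAPDH/TPI/NAD/arsenate coupling system with diaphorase/resazurin was added; resorufin fluorescence (525/598 nm) was read after 20 min.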
LmPK inh: qHTS Assay for Inhibitors of Leishmania Mexicana Pyruvate Kinase (LmPK) | Q27686 | purified LmPK, Kinase-Glo ATP luminescence, 1 h | Potency, µM (top dose mostly 57.5 µM), without a hit: top-dose activity change, negative = inhibition, actives largely listed as inhibitors | 290,000 compounds, 0.37% hits; also: potency is read from the fitted curve at half-maximal effect; % is scaled to controls: 0 for no effect and ±100 for the full control effect
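Screened at intermediate enzyme activity to detect both inhibitors and activators: LmPK at 0.1 nM, with a 0.5 nM enzyme column as activation reference. PEP 0.5 mM, ADP 0.1 mM; ATP detected by luminescence after 1 h.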
Shiga toxin inh: A qHTS for Small Molecule Inhibitors of Shiga Toxin | 290,000 compounds, 9.2% hits | inhibition, % at 38.7 µM | AID 2315, 2010 | Vero cells, Shiga toxin protein synthesis inhibition reporter; in the data active = inhibition mostly above about 28%, no sharp cut-off; inactive = mostly below about 43%; also: 0% is about no effect
The depositor's hits bear a star; ? = inconclusive; · = not tested or not shown. Unless noted, calls follow the shape of the dose curve; as a rule, active = well fitted curve in the direction sought with a large enough effect; inconclusive = small, poorly fitted or top-dose-only effect, or another doubt; inactive = no such curve, though single readings can be large; an effect the other way counts as inactive or inconclusive.

SMILES	Tb PYK inh	RE007 growth inh	Cycloheximide cs	Giardia FBPA inh	LmPK inh	Shiga toxin inh
CCOc1cc(N2CCOCC2)c(OCC)cc1NC(=O)c1ccc2ccccc2n1	-13%	6%	28*	?	13%	53*
O=C(Nc1cccc(S(=O)(=O)N2CCOCC2)c1)c1ccccn1	1%	1%	11	-25%	2%	30
Clc1ccsc1-c1csc(-c2cccnc2)n1	3%	-29%	33*	0%	8%	35
O=C(N/N=C/c1cccs1)c1ccc(-n2cccc2)cc1	4%	1%	22*	1%	0%	19
O=C(N/N=C1\CCc2ccccc21)c1ccc(O)cc1	-17%	-2%	43*	-15%	?	57*
Cc1ccc(SCC(=O)NN2C(=O)c3ccccc3C2=O)cc1	1%	8%	3	5%	8%	-11
CCOc1ccc(NC(=S)NC(=O)c2ccco2)cc1	-4%	-15%	62*	-23%	-7%	85*
Cc1ccc(-n2ncc3c(=O)n(CC(=O)N(C)C)cnc32)cc1C	-3%	7%	14*	8%	-1%	29
Nc1ccc(Oc2ccc3c(c2)C(=O)NC3=O)cc1	0%	-19%	2	-6%	4%	·
O=C1/C(=C/c2ccccc2F)SC(=S)N1CCC(=O)N1CCCCC1CCO (centres undefined)	-6%	-5%	31*	·	6%	12
C=CCOC(=O)/C(=C\C=C\c1ccccc1)NC(=O)c1ccccc1	2%	11%	18*	-3%	1%	22
Cc1cccc(CSc2nnc(-c3cnccn3)n2C)c1	-1%	12%	17*	4%	1%	45*
COc1cccc(C2=NN(C(C)=O)C(c3cccs3)C2)c1 (centres undefined)	-9%	-4%	21*	0%	2%	30
O=C(NCCN1CCCCC1)c1ccc2c(c1)OCCO2	7%	4%	14*	3%	-1%	31
Cc1ccc(C)c(-n2cc(-c3ccccc3)nc2SCC(=O)Nc2ccccc2)c1	1%	·	·	·	·	·
COc1ccc(O)c(-c2[nH]ncc2C(=O)c2cccc(C)c2)c1	-11%	-3%	-3	-9%	-4%	-3
O=[N+]([O-])c1ccc(N/N=C/c2ccccc2O)cc1	0%	·	65*	4%	-2%	89*
Cn1c(CN2CCN(C(=O)c3ccccc3Cl)CC2)nc2cc([N+](=O)[O-])ccc21	3%	2%	-4	-4%	7%	-6
O=C(Nc1ccc(NC(=O)c2cc3ccccc3o2)cc1)c1ccc2c(c1)OCCO2	3%	-11%	12	0%	-6%	8
Cc1ccccc1-c1nnn(Cc2ccc(F)cc2Cl)n1	-5%	3%	18	0%	-1%	24*
Cc1ccc2nc(-c3ccc(N4C(=O)CC(N5CCN(CCO)CC5)C4=O)cc3)sc2c1 (centres undefined)	1%	32µM*	37*	0%	-1%	68*
COc1cccc(CCNC(=O)Cn2c(-c3cccs3)cc3ccccc32)c1	5%	·	·	·	·	·
CC(O)c1cccc(NC(=O)CCC(=O)O)c1 (centres undefined)	-3%	-2%	-3	0%	-1%	-15
CC1(C)Cn2c(nnc2-c2cccc(O)c2)S1	-4%	7%	24*	14%	-5%	66*
Cc1ccc2oc(C(=O)NCCCN3CCOCC3)c(C)c2c1	3%	-14%	44*	-7%	-7%	71*
Cc1cc(S(=O)(=O)N2CCN(Cc3noc(CCC(=O)N4CCCCC4)n3)CC2)ccc1F	1%	·	·	·	·	·
CC(=O)NCCNC(=O)CCCn1c(=O)[nH]c2ccsc2c1=O	7%	·	·	·	·	·
CC1(C)CC(=O)C(C=Nc2ccccc2)=C(O)C1	-10%	20µM*	26*	9%	-4%	52
